SMILES strings stand for the structures. The whole screen tested about 220,000 compounds, of which about 1,100 (0.5%) were called active. The list comes from a sample in which actives are over-represented; it also holds similar structures and randomly drawn compounds. Values without a mark were called inactive.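 The calls were made as follows: active = inhibition above about 30% (limit read from the data); inactive = the rest.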

By inhibition is commonly meant the drop in the measured response relative to a control, in per cent.

The target of the experiment is Neutrophil cytosol factor 1 (Homo sapiens) (UniProt P14598). The experiment can be described thus: blockers of p47phox binding to p22phox – biochemical, uHTS, NADPH oxidase regulatory subunit, primary screen (AID 1274).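 Also: 0% = p47phox with labelled peptide and 100% = labelled peptide alone.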 The following applies: p47phox/p22phox peptide binding, fluorescence polarization, 2 h; at 24.7 µM; hits give high values. (In general: Fluorescence polarisation rises when a labelled molecule tumbles more slowly, as on binding a larger partner.)
Chain of Neutrophil cytosol factor 1 (Homo sapiens) (P14598 whole entry, looked up): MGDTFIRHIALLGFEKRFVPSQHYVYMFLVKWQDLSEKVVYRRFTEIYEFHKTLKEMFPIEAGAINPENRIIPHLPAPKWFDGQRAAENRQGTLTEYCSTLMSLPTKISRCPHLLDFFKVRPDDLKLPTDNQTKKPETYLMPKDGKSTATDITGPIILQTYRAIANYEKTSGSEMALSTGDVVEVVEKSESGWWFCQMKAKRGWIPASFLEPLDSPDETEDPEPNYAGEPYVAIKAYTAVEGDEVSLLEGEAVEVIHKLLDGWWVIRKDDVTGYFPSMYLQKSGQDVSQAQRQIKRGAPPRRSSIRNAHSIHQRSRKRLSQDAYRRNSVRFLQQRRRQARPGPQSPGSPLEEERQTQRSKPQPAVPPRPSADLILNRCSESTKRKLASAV
Take `O=C(c1cccc(C(=O)N2CCc3ccccc32)n1)N1CCc2ccccc21`: the inhibition was 45.6% (active). In the case of `O=C1N/C(=C/c2cccs2)C(=O)N1Cc1ccc(F)cc1`, the inhibition was -8.47%. For `O=P(O)(CN1CCCCCC1)C1Cc2ccccc2C1`, the inhibition was -16.2%. `CCN(CC)N=Nc1cccc(NC(C)=O)c1`: the inhibition was 2.47%. On to `CC(C)(C)C(=O)OCc1nc(-c2ccc(O)c(O)c2)cs1`, for which the inhibition was -9.67%. In the case of `Cc1cc(C)n2nc(SCC(=O)NC(=O)NCc3ccco3)nc2n1` it was 65.5% (active); in that of `O=C(Nn1c(-c2ccc(Cl)cc2)nc2ccccc2c1=O)c1cccnc1Cl`, -7.54%; in that of `CC(CNS(=O)(=O)c1ccc(Br)cc1)CN(C)C` (configuration not stated), 92% (active).

As to `Nc1c(NCCc2ccccc2)c2ccccc2oc1=O`, the inhibition was -7.7%. For the compound `CCOC(=O)CC1C(=O)NCCN1c1nc2c(C)cccn2c(=O)c1/C=C1\SC(=S)N(C(C)CC)C1=O` (configuration not stated), the inhibition is -73.3%. For `CCn1c(CNS(=O)(=O)c2ccc(Cl)cc2)n[nH]c1=S` the value was -6.22%.

For `CC(=O)Oc1ccccc1C(=O)Nc1ncc([N+](=O)[O-])s1`, the inhibition was -3.91%. In the case of `Cc1ccnc(N2CCC(C(=O)NC3CCCCCC3)CC2)n1` it was -2.85%. In the case of `O=C(Cc1c(F)cccc1Cl)Nc1ncc([N+](=O)[O-])s1`, the inhibition is -2.51%. For `O=C(O)COc1ccc(-c2nccc(-c3cccs3)n2)cc1`, the inhibition was -0.51%.

Take `NC(=O)N1CCc2ccccc21`: the inhibition was 3.78%. In the case of `O=C(O)C1CCN(C(=O)c2cc(F)cc3c2OCOC3)CC1` it was -5.96%; in that of `O=C(CCN1C(=O)/C(=C/c2cccs2)SC1=S)NNC(=O)c1cccc(O)c1`, -143%; in that of `COc1ccc(-c2csc3nc(-c4ccccc4F)oc(=O)c23)cc1OC`, 89.6% (active).

Consider `COc1ccc(N2CC(C)Cn3c2nc2c3c(=O)n(Cc3ccccc3F)c(=O)n2C)c(OC)c1` (configuration not stated), for which the inhibition was 58.5% (active). For `COc1ccc(CN2CCOC2=O)cc1OC` the value was -11.8%; for `Cc1ccccc1CSc1nnc(CCCCCNC(=O)OC(C)(C)C)o1`, -9.1%; for `CCn1c(SCC(=O)N/N=C/c2ccncc2)nc2ccccc21`, 3.59%. For the compound `O=C(Nc1ccccc1N1CCOCC1)c1csc2c1CCCC2`, the inhibition was -2.28%. In the case of `CCNC(=O)COC(=O)CCNC(=O)c1cccc(C)c1` it was -7.35%; in that of `C[N+](C)(C)CCNC(=O)c1c(O)c2c([nH]c1=O)CCCC2`, 31.8% (active). In the case of `Cc1cccc(N2CC(C)Cn3c2nc2c3c(=O)n(CC(=O)OCc3ccccc3)c(=O)n2C)c1` (configuration not stated), the inhibition was -39.9%. Take `CC(=O)OCc1cc(=O)n(C)c(=O)n1C`: the inhibition is 38.7% (active). For `CC/C(O)=N\S(=O)(=O)c1ccc(N=NN(C)C)cc1` the value was -7.34%; for `NC(=O)NC(=O)CSc1nc2cc([N+](=O)[O-])ccc2n1-c1cccc(C(F)(F)F)c1`, -1.12%; for `O=C(Cc1cccc2ccccc12)Nc1ccc2oc(-c3ccccc3)nc2c1`, -10.3%. Consider `CCN(CC)CCCN=Cc1c(O)n(-c2ccc(C)cc2)c(=O)c2ccccc12`, for which the inhibition is 111% (active). For `CCOc1cc(NC(=S)NCc2ccco2)c(OCC)cc1NC(=O)c1ccco1` the value was 4.63%.

Consider `COc1cc(OC)cc(C(=O)OCC(=O)Nc2sccc2C(N)=O)c1`, for which the inhibition is -13.4%.

As for `Cc1cc(-c2nc(C)c(-c3nnc(SCC(=O)Nc4ccccc4)n3C)s2)no1`, the inhibition was -5.21%. `O=C(NCCc1c[nH]c2ccccc12)C(=O)NCC1CCCO1` (configuration not stated): the inhibition was -9.36%. In the case of `Cc1ccnc(NS(=O)(=O)c2ccc(NC(=O)c3ccc(S(=O)(=O)N4CCOCC4)cc3)cc2)n1` it was -8.81%. Regarding `Oc1ccc(N=Nc2nccs2)c(O)c1`, the inhibition was -48.9%. Take `O=C(O)CCC(=O)Nc1ccc(N2CCOCC2)cc1`: the inhibition is -1.84%. `Cc1ccc(SCC(=O)NC(=O)NCc2ccco2)c(C)c1`: the inhibition was -8.32%. Regarding `Cc1ccc2nc(-c3cccc(Br)c3)cc(C(=O)Nn3cnnc3)c2c1`, the inhibition was -7.35%. In the case of `CCN1CCN(C(c2cccnc2)c2cc(Cl)c3cccnc3c2O)CC1` (configuration not stated) it was 38.2% (active). For `CCN(C(=O)COC(=O)/C=C/c1nc2ccccc2s1)C1CCS(=O)(=O)C1` (configuration not stated) the value was -4.73%; for `CS(=O)(=O)N1CCc2cc(C(=O)Nc3ccccc3)ccc21`, -4.32%; for `CN1CCN(CCCCOc2ccccc2-c2ccccc2)CC1`, -0.29%. For `CCCN(c1ccc(C)cc1)c1nc(=O)c2cccnc2s1`, the inhibition is 3.57%. In the case of `Cc1ccc2[nH]c3c(=O)n(Cc4ccccn4)cnc3c2c1` it was -18.3%; in that of `Cc1ccc(C)c2[nH]c(=O)c(CN(Cc3cccnc3)C(=S)NCc3ccco3)cc12`, 40.3% (active); in that of `CCNC(=O)CN(c1ccc(C)cc1)S(=O)(=O)c1ccc(SC)cc1`, -7.61%. In the case of `Cc1cc(C)n2nc(SCC(N)=O)nc2n1` it was -2.75%. For `CCCCN=C1C([N+](=O)[O-])=CC=C2C1=NC1(CCCCC1)N2O` the value was 103% (active); for `COc1ccc(OC)c(NC(=O)CCN2CCC(C)CC2)c1`, 43.5% (active); for `CCCSc1ncccc1C(=O)O`, -1.29%.

For `Cc1cccc(C)c1NC(=O)C1(N(C(=O)c2ccccn2)c2ccc(O)cc2)CCCCC1`, the inhibition is -4.76%. For the compound `COc1ccc(CNC(=O)CCC(=O)Nc2nnc(C(C)C)s2)cc1`, the inhibition is -6.23%. With `COc1cccc(OCC(=O)NNC(=O)c2cnccn2)c1`, the inhibition is -5.83%. In the case of `CCOc1cc(/C=C(/C#N)c2ccc(Cl)cc2)cc(Cl)c1OCC(=O)O` it was -9.24%. As to `O=C(NN1C(=O)C2CCCCC2C1=O)c1ccco1` (configuration not stated), the inhibition is 8.97%. In the case of `Cc1ccnc(Nc2nc3ccccc3s2)n1` it was -4.23%; in that of `COC(=O)c1nc2n(n1)C(c1ccc([N+](=O)[O-])cc1)C(C(=O)Nc1ccc(Cl)cc1)=C(C)N2` (configuration not stated), 35.3% (active); in that of `Cc1ncn2cc(-c3ccc(Cl)cc3Cl)[nH]c(=O)c12`, 0.92%. In the case of `O=C(COc1ccc([N+](=O)[O-])cc1Cl)Nn1cnnc1` it was -5.37%.

These data come from PubChem BioAssay AID1274 (Emory University Molecular Libraries Screening Center, 2008).
